Here are results for 17 compounds from ChEMBL document CHEMBL1961873, “Compounds: GSK PKIS; Assays: Nanosyn kinase panel” (2012).

In experiment [1] the target is T1, Tyrosine-protein kinase receptor TYRO3 (Homo sapiens) (UniProt Q06418).
T1 sequence (whole entry): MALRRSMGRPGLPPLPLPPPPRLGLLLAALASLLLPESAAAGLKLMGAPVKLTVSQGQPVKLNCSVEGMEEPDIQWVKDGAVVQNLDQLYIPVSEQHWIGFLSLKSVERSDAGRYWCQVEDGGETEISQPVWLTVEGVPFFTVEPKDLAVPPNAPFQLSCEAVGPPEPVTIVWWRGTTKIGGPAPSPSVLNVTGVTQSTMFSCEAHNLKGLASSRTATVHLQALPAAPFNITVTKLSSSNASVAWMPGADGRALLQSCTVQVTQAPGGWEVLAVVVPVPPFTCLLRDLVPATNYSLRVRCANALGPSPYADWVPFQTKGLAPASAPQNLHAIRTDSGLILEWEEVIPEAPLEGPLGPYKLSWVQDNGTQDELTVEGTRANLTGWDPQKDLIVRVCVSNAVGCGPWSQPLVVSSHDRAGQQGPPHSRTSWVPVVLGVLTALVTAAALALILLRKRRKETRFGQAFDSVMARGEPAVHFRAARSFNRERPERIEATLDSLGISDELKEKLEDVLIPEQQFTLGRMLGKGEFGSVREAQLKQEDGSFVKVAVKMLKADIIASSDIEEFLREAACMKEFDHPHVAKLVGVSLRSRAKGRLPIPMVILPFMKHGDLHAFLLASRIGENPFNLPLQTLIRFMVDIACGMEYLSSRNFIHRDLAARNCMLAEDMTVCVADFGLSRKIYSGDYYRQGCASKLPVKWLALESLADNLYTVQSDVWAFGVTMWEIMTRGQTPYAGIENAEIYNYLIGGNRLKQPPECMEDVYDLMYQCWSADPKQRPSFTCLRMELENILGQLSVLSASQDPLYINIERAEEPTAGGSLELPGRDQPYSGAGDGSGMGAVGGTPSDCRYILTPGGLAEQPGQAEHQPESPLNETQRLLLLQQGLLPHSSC
Conditions: at 1 µM.

The target of experiment [2] is Tyrosine-protein kinase Yes (Homo sapiens) (UniProt P07947). Particulars: at 0.1 µM.
Tyrosine-protein kinase Yes (Homo sapiens), sequence (P07947 2-543 limits assumed): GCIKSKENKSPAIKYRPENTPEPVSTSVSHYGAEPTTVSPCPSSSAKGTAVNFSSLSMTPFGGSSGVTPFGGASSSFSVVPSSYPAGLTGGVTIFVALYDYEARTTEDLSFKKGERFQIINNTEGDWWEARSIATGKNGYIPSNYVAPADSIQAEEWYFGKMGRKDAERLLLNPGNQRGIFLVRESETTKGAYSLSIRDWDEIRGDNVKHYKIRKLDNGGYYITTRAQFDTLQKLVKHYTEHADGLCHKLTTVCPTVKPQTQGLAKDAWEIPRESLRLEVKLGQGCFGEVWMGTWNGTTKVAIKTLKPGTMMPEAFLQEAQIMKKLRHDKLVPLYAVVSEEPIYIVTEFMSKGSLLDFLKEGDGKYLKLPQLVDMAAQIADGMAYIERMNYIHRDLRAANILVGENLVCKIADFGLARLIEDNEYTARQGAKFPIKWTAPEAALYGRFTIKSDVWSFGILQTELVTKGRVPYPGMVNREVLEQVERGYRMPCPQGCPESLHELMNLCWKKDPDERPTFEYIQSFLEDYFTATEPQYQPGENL
The target is the same in experiment [3]. Particulars: at 1 µM.
For experiment [4], the target named is T2, Tyrosine-protein kinase ZAP-70 (Homo sapiens) (UniProt P43403).
T2 sequence (whole entry): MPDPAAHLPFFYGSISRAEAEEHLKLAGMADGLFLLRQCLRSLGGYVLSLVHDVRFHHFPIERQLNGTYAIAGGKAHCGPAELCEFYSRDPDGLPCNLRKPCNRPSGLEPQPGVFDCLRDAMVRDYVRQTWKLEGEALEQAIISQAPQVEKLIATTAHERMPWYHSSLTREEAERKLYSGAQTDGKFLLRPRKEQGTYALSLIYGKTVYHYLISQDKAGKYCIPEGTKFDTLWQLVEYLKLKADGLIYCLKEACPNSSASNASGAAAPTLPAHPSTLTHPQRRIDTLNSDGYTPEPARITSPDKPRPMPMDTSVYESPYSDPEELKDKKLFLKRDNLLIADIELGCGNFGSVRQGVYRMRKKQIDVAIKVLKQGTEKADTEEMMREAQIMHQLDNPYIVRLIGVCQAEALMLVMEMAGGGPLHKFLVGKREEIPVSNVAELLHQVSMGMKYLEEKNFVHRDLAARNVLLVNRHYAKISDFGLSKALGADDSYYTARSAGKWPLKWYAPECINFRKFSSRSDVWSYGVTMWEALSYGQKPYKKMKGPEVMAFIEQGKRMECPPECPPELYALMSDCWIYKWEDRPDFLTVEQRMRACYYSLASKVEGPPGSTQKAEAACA
Conditions: at 0.1 µM.

Experiment [5] concerns the target T2, Tyrosine-protein kinase ZAP-70 (Homo sapiens). Particulars: at 1 µM.
In experiment [6] the target is Serine/threonine-protein kinase B-raf (Homo sapiens) (UniProt P15056). Conditions: at 0.1 µM.
Serine/threonine-protein kinase B-raf (Homo sapiens), sequence (P15056 whole entry): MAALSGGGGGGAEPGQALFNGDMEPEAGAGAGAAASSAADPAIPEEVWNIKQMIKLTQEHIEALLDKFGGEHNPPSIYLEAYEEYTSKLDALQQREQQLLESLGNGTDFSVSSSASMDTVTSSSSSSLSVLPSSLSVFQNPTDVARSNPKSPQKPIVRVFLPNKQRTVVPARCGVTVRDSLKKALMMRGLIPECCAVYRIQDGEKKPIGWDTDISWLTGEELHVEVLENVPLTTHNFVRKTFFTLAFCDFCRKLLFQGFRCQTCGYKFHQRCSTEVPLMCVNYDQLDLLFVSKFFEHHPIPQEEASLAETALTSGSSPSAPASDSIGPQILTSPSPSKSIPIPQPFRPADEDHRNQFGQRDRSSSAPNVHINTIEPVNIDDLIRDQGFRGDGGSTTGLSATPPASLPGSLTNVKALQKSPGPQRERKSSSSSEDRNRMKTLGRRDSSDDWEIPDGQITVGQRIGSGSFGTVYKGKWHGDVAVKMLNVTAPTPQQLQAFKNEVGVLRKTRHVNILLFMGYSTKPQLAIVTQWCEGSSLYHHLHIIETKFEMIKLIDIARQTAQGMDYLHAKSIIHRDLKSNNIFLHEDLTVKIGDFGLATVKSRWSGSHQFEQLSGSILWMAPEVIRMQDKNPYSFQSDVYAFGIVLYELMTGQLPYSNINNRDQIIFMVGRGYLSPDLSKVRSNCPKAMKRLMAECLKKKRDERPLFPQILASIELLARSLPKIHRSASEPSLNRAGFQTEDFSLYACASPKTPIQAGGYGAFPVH
Experiment [7] has the same target. Conditions: at 1 µM.
For experiment [8], the system named is Serine/threonine-protein kinase B-raf (Homo sapiens), P15056 [V600E]. Particulars: at 0.1 µM.
Serine/threonine-protein kinase B-raf (Homo sapiens), P15056 [V600E], sequence (P15056 whole entry V600E): as the sequence (P15056 whole entry) above, with V600E counted along it
Experiment [9] has the same test system. Particulars: at 1 µM.
For experiment [10], the target named is RAF proto-oncogene serine/threonine-protein kinase (Homo sapiens) (UniProt P04049). Conditions: at 0.1 µM.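 Note: values are mean CRAF kinase inhibition from profiling of the GSK Published Kinase Inhibitor Set.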
RAF proto-oncogene serine/threonine-protein kinase (Homo sapiens), sequence (P04049 whole entry): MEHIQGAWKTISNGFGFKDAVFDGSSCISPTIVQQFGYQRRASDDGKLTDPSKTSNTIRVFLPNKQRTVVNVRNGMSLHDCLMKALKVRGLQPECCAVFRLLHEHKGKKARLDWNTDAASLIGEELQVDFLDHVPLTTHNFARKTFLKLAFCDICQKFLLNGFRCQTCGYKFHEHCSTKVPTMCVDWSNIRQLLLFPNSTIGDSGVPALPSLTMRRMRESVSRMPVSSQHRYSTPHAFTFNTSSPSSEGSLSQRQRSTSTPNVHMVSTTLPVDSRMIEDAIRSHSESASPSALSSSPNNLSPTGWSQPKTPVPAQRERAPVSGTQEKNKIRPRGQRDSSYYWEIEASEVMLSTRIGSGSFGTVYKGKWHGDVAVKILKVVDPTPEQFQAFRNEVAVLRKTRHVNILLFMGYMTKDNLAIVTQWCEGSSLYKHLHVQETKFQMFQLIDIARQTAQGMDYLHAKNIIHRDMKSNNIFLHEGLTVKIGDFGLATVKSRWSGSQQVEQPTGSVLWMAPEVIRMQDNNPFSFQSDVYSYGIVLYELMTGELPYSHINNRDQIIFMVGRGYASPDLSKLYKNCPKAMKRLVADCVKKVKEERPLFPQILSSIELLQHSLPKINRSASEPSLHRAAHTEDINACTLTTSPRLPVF

With `Cn1cc(C=C2C(=O)Nc3cccnc32)c2ccccc21`, the inhibition stood at 13.2% in experiment [1]; 5.4% in [2]; 45.1% in experiment [3]; 1.96% in [4]; 11.5% in experiment [5]; 3.28% in [6]. In addition, the inhibition is 6.52% in experiment [7], 2.79% in [8], 5.11% in experiment [9] and -3.3% in experiment [10].

In the case of `COc1ccc(COc2ccc(Cc3cnc(N)nc3N)cc2OC)cc1`, the inhibition in experiment [1] is 0.77%; in [2], -0.39%; in experiment [3], -3.3%; in [4], 3.08%; in experiment [5], 4.05%; in [6], -1.31%. Also, the inhibition in experiment [7] is -0.42%; in experiment [8], -1.07%; in experiment [9], 0.7%; in [10], 1.84%.

Take `[O-][S+]1CCN(Cc2ccc(-c3ccc4ncnc(Nc5ccc(OCc6ccccc6)c(F)c5)c4c3)o2)CC1`: the inhibition was found to be 3.36% in experiment [1]; 5.74% in [2]; 30.5% in experiment [3]; 2.48% in [4]; 1.13% in [5]; 2.02% in experiment [6]. The inhibition in experiment [7] is 5.8%; in [8], 2.97%; in experiment [9], 6.44%; in experiment [10], -0.54%.

For `Nc1ncnc2occ(-c3ccc(NC(=O)Nc4cccc(C(F)(F)F)c4)cc3)c12`, the inhibition worked out at 32.2% in experiment [1]; 7.17% in [2]; 45.7% in experiment [3]; 1.4% in [4]; 1.43% in experiment [5]; 7.07% in experiment [6]. For the same compound, the inhibition came to 13.3% in [7], 5.78% in experiment [8], 13.5% in experiment [9] and 0.71% in experiment [10].

As to `CCn1c(-c2nonc2N)nc2c(C#CC(C)(C)O)nc(OC[C@@H](N)c3ccccc3)cc21`, the inhibition is 0.45% in [1]; 0.68% in [2]; 0.4% in experiment [3]; -0.65% in [4]; -0.38% in experiment [5]; -0.61% in experiment [6]. In addition, the inhibition is 3.45% in experiment [7], -0.86% in experiment [8], 3.32% in [9] and -1.41% in experiment [10].

For the compound `Cc1nnc(-c2ccc(C)c(-c3ccc(C(=O)Nc4cccc(C#N)c4)cc3)c2)o1`, the inhibition in experiment [1] amounted to 1.98%; in experiment [2], 1.42%; in experiment [3] it was 5.81%; in experiment [4], 2.77%; in experiment [5] it was 3.12%; in experiment [6], 3.86%. Besides, the inhibition is 3.97% in experiment [7], 3.34% in [8], 3.85% in experiment [9] and -4.37% in [10].

`COc1cc2ncn(-c3cc(O[C@@H](C)c4ccccc4Cl)c(C(N)=O)s3)c2cc1OC`: the inhibition in experiment [1] was determined as 6%; in experiment [2], 6.69%; in [3], 33.2%; in experiment [5], 2.45%; in [6], 5.9%; in [7] it was 5.17%. Moreover, the inhibition in experiment [8] is 4.21%; in experiment [9], 4.64%; in experiment [10], -0.12%.

In the case of `O=C1Nc2ccc(C(=O)c3ccco3)cc2C1=Cc1cc(Cl)c(O)c(Cl)c1`, the inhibition in experiment [1] is 8.57%; in [2], 2.58%; in experiment [3] it was 15.8%; in experiment [4], 2.14%; in [5], 3.97%; in experiment [6], 11.8%. For the same compound, the inhibition in [7] came out at 26.7%; in [8] it was 12.5%; in experiment [9], 27.4%; in experiment [10] it was 2.35%.

Take `CCCN1CCC(Oc2cc(Nc3nc(Nc4cccc(F)c4C(N)=O)c4cc[nH]c4n3)c(OC)cc2Cl)CC1`: the inhibition in experiment [1] is 1.14%; in experiment [2], 1.16%; in [3], 1.57%; in [4], -1.5%; in experiment [5], 0.24%; in experiment [6] it was 2.31%. In addition, the inhibition in [7] was 24.1%; in [8] it was 1.35%; in experiment [9], 23.7%; in experiment [10], -1.14%.

In the case of `Cc1cccc(-c2n[nH]cc2-c2ccc3ncccc3n2)n1`, the inhibition is 1.88% in experiment [1]; 1.95% in experiment [2]; 9.98% in experiment [3]; 3.21% in experiment [4]; 1.47% in [5]; 1.47% in experiment [6]. Moreover, the inhibition was 1.32% in [7], 0.26% in experiment [8], 1.23% in experiment [9] and -0.77% in [10].

In the case of `c1cnn2ncc(-c3ccnc(Nc4ccc5c(c4)OCCO5)n3)c2c1`, the inhibition in experiment [1] amounted to 25%; in [2] it was 6.25%; in [3], 18.3%; in experiment [4], 0.79%; in [5] it was 9.39%; in experiment [6] it was 9.37%. Further, the inhibition was 33.3% in experiment [7], 8.24% in experiment [8], 31% in experiment [9] and -0.29% in [10].

For the compound `CCN1CCC(CC(=O)Nc2n[nH]c3nc(-c4cccs4)c(Br)cc23)CC1`, the inhibition in experiment [1] was 0.12%; in [2], -2.01%; in [3] it was 2.56%; in experiment [4] it was -3.15%; in experiment [5], -1.71%; in [6] it was -3.34%. The inhibition in experiment [7] is -4.88%; in experiment [8], -3.29%; in experiment [9], -4.51%; in [10], 3.42%.

`CN(C)c1cc2c(Nc3ccc4nc(Cc5ccccc5)[nH]c4c3)ncnc2cn1`: the inhibition in [1] amounted to 4.25%; in experiment [2] it was 9.2%; in experiment [3] it was 37%; in experiment [4] it was 6.34%; in [5] it was 12.4%; in experiment [6], 7.82%. Besides, the inhibition in experiment [7] is 7.35%; in experiment [8], 7.73%; in experiment [9] it was 11.2%; in experiment [10], -7.41%.

Regarding `NC(=O)c1cccc(Nc2nccc(Nc3cccc4[nH]ncc34)n2)c1`, the inhibition in [1] was 54.4%; in experiment [2] it was 32%; in experiment [3], 82.5%; in experiment [4], -2.28%; in [5], 4.64%; in experiment [6] it was -3.03%. The inhibition in [7] is 4.38%; in experiment [8], -3.72%; in experiment [9], 3.75%; in experiment [10] it was -3.86%.

Consider `CC1=C(C(=O)Nc2ccc3[nH]ncc3c2)C(c2ccc(Cl)c(Cl)c2)CC(=O)N1` (stereo not given), for which the inhibition amounted to 1.34% in experiment [1]; 4.16% in [2]; 20% in experiment [3]; 0.71% in experiment [4]; 2.3% in [5]; 5.79% in experiment [6]. Moreover, the inhibition was 31.6% in experiment [7], 6.48% in experiment [8], 31.4% in experiment [9] and 4.61% in [10].

With `CCn1c(-c2nonc2N)nc2cnc(Oc3cccc(NC(=O)c4ccc(OCCN5CCOCC5)cc4)c3)cc21`, the inhibition in experiment [1] is 2.81%; in experiment [2] it was 3.49%; in experiment [3], 4.67%; in experiment [4], -1.7%; in experiment [5], -1.56%; in experiment [6] it was 4.86%. Besides, the inhibition was 6.86% in [7], 5.41% in [8], 5.71% in experiment [9] and -0.87% in experiment [10].

For `NCc1ccc(-c2nc(-c3ccc(Cl)c(O)c3)c(-c3ccncc3)[nH]2)cc1`, the inhibition in [1] was 5.26%; in experiment [2], 5.85%; in experiment [3] it was 37.7%; in experiment [4] it was 0.84%; in experiment [5], 1.92%; in experiment [10], 6.34%.

For orientation: inhibition means the drop in the measured response relative to a control, in per cent.
